ELG1 DNA repair = blocks ELG1-dependent DNA repair in HEK293T cells | HEK293T ELG1-luciferase reporter, luminescence, 16 h; DNA damage induced by 5-fluorouridine | actives 2.3% (n = 330,000) | Potency, µM (titrated, usually from 46.1 µM), for the others: at the highest dose activity change, negative = inhibition, usual class: inhibitors; further: potency means the concentration at half of the fitted maximal effect; nearly all actives have a fitted effect of over 55% in size
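Step one: seed 2,000 cells per well. Step two: pin-transfer compound or DMSO alongside 5-fluorouridine. Step three: incubate 16 hr, 37 °C, 5% CO2. Step four: add ONE-Glo, wait 30 min, read luminescence.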
IL-1B inflam inh = inhibitors of inflammasome signaling (IL-1 beta secretion). THP-1 LPS/ATP IL-1B secretion, AlphaLISA, 16 h; active compounds read low. actives 4.7% (n = 360,000). AID 743279. activity change, % at 57.5 µM; in the data active means activity change below about -50%; inconclusive means mostly about -30% to -49%
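THP-1 cells pretreated 1 hr with compounds (up to 57.5 uM final), then stimulated with LPS (250 ng/mL final) plus ATP (1.25 mM final); secreted IL-1B measured by AlphaLISA after 16 hr, decreased signal indicating inhibition.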
DT40 TDP1 CPT = growth inhibition of DT40 Tdp1-/-;hTDP1 cells with camptothecin (screen for TDP1 inhibitors); AID 686979; actives 12% (n = 420,000); chicken DT40 Tdp1-/-;hTDP1 cells + 20 nM CPT, ATP luminescence, 48 h; Potency, µM (doses to about 46.2 µM), without a hit: at the highest dose activity change, negative = growth inhibition, hits mostly inhibitors; further: potency means the concentration at half of the fitted maximal effect; nearly all actives have a fitted effect of over 55% in size
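Chicken DT40 Tdp1-/- cells stably complemented with human TDP1 were seeded at 400 cells/well in medium containing 20 nM camptothecin, exposed to pin-transferred compounds, and grown at 37 °C for at least 48 hr. Viability was read as ATP luminescence.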
TDP1 cell noCPT = qHTS for Inhibitors of human tyrosyl-DNA phosphodiesterase 1 (TDP1): qHTS in cells in absence of CPT; actives 15% (n = 420,000); Potency, µM (highest dose often 46.2 µM), for inactives: top-dose activity change, negative = growth inhibition, most hits filed as inhibitors; DT40 Tdp1-/- hTDP1 cells, no CPT, ATP luminescence, 48 h; further: potency means the concentration at half of the fitted maximal effect; nearly all actives have a fitted effect of over 55% in size
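Compound effects on proliferation are scored in DT40 Tdp1-/-;hTDP1 cells in the absence of CPT. ATP levels (CellTiter-Glo luminescence) are recorded after a ≥48 hr, 37 °C incubation.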
HT1080 IDH1KD tx = kills HT-1080 cells with IDH1 knockdown | AID 686971 | Potency, µM (highest dose often 46.1 µM), for inactives: at the highest dose activity, negative = toxicity, most hits filed as cytotoxic | actives 2% (n = 360,000) | HT-1080 IDH1 knockdown viability, ATP luminescence, 48 h;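 further: potency means the concentration at half of the fitted maximal effect; 0% = DMSO wells and -100% = cell-free medium wells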
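% activity derives from luminescence (CellTiter-Glo), normalised to DMSO and no-cell wells. HT-1080-IDH1KD cells, 750/well, had 48 h compound exposure at 37 °C.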
HT1080-NT tox = kills 2HG-producing HT-1080-NT fibrosarcoma cells | HT-1080-NT fibrosarcoma viability, CellTiter-Glo ATP luminescence, 48 h | Potency, µM (titrated, usually from 46.1 µM), without a hit: at the top dose activity, negative = less viability, hits mostly cytotoxic | actives 1.6% (n = 360,000);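 further: NT is the 2HG producing partner of a matched IDH1 knockdown line; potency means the concentration at half of the fitted maximal effect; 0% = DMSO-treated cells and -100% = media-only wells without cells; nearly all actives have a fitted effect of over 55% in size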
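Compounds were tested in concentration-response format on HT-1080-NT cells for 48 hours at 37 degrees C. Cell viability came from CellTiter-Glo luminescence; curves were classified by r2, response magnitude and activity.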
* hit, by the source's call; ? = inconclusive; . = not tested or not shown; [ ] = dose if it differs, or a comment. Hits are enriched below; roughly 19% of the tested compounds scored in any of these assays. Unless noted, the call rests on the fitted dose curve; in most records, active means well fitted curve in the direction sought with a large enough effect; inconclusive means small, poorly fitted or top-dose-only effect, or another doubt; inactive means no such curve, though single readings can be large; an effect the other way counts as inactive or inconclusive. Unless noted, on the % scale 0 is the no-effect control and ±100 the full control effect.

SMILES	ELG1 DNA repair	IL-1B inflam inh	DT40 TDP1 CPT	TDP1 cell noCPT	HT1080 IDH1KD tx	HT1080-NT tox
CSc1ncnc2c1ncn2CCCNCC1CCCO1 (stereo not given)	.	4	7%	4%	1%	-5%
O=C1C(=O)c2cccnc2-c2ncccc21	.	-108*	0.033µM*	0.0052µM*	0.58µM*	1µM*
CN(Cc1ccccc1)c1nc2c(c(=O)[nH]c(=O)n2C)n1CCCc1ccccc1	?	-54*	29µM*	35µM*	-19%	?
Cc1ccc(OCC(O)CNC(C)c2ccccc2)cc1C (stereo not given)	-1%	-23	?	-104%	-21%	0%
O=C(NC1CCCC1)c1nc(-c2c(F)cccc2F)oc1-c1ccccc1	.	-4	?	?	-23%	-8%
CCOC(=O)c1cccc(NC(=O)CCc2nc(-c3ccccc3F)no2)c1	-8%	7	23µM*	?	-2%	-20%
O=C(CCn1cncn1)NCC1Cc2cc(-c3ccsc3)cc(Cl)c2O1 (stereo not given)	.	.	-14%	-13%	.	.
Cc1ccc(C)c(OCCCNCc2ccccc2)c1	-13%	-16	?	?	-1%	1%
Cc1nn(C)cc1CN(C)C(=O)c1cc(-c2ccccc2)nc2ccc(Br)cc12	?	-6	16µM*	15µM*	-19%	-5%
COc1ccc(NC(=O)CCc2c(C)nc3nc(CNC(=O)OC(C)(C)C)nn3c2C)cc1OC	.	.	-2%	-21%	.	.
Cn1c(-c2ccc(F)cc2)cnc1NCc1cc2c(cc1[N+](=O)[O-])OCO2	?	-64*	?	23µM*	-7%	-3%
CCCCOC(=O)C1=C(C)NC(=O)NC1c1ccccc1 (stereo not given)	4%	-10	-8%	-28%	-1%	-4%
O=C1c2c(-c3ccc(Br)cc3)noc2CCN1Cc1cn(-c2ccc(Cl)cc2)nn1	.	-24	?	?	-26%	?
CN(C)c1ncnc2ccc(-c3cccc(C#N)c3)cc12	.	.	26µM*	?	.	.
COc1cc(-c2noc(CCC(=O)Nc3cccnc3)n2)cc(OC)c1OC	?	-15	-6%	-28%	2%	0%
O=C(CN1CCN(Cc2ccccc2)CC1)Nc1ccc(Br)cc1	-1%	-8	?	21µM*	-3%	9%
COc1ccc(-c2nc3cnc(N4CCN(C)CC4)nc3n(CCC#N)c2=O)cc1	.	.	-24%	23µM*	.	.
COc1ccc(NC(=O)c2cc3c(Cl)nc4ccccc4c3s2)c(OC)c1	12%	-10	?	?	-1%	-1%
CC(=O)c1cccc(NC(=O)c2ccc(-n3cncn3)c3ccoc23)c1	.	-15	?	?	5%	25%
CC1(C)C/C(=N\NC(=S)Nc2ccccc2F)c2cc(O)ccc2O1	-18%	-79*	?	4.1µM*	?	?
O=C(Nc1ccn(CCCN2CCN(Cc3cccc4ccccc34)CC2)c(=O)n1)OCc1ccccc1	.	?	16µM*	18µM*	-21%	?
COc1cc(Cl)c(C)cc1NC(=O)CSCC#N	-1%	23	-21%	-5%	-29%	10µM*
COc1ccc(CC(=O)Nc2cccc(S(=O)(=O)N3CCCC3)c2)cc1OC	?	-15	15µM*	18µM*	-13%	-1%
CCc1ccc(S(=O)(=O)c2c(C(=O)c3ccc(C)c(C)c3)cnc3ccccc23)cc1	.	.	?	13µM*	.	.
CC1Cc2ccccc2N1C(=O)COC(=O)/C=C/c1ccc(F)cc1 (stereo not given)	?	-5	-15%	-28%	2%	-2%
SMILES	ELG1 DNA repair	IL-1B inflam inh	DT40 TDP1 CPT	TDP1 cell noCPT	HT1080 IDH1KD tx	HT1080-NT tox
C[C@H]1CN=C(Nc2ccccc2)N1CCCC1CCCCC1	1%	?	?	?	-21%	-3%
CCC1CN(CC(=O)NC(C)CO)Cc2cc(OC)ccc2O1 (stereo not given)	.	.	14%[9.04 µM]	-8%	.	.
Cc1cccc(C(=O)N(CCc2ccccc2)Cc2ccccc2)c1[N+](=O)[O-]	-12%	0	10µM*	7.3µM*	?	?
CN(C)CCNC(=O)c1ccc(-c2nn(C)c(=O)c3ccccc23)cc1	?	16	?	-18%	-1%	1%
O=C(Nc1ccc(F)cc1)c1oc2ccccc2c1NC(=O)C1CCCCC1	.	.	?	29µM*	.	.
COc1cc(/C=N/N2CCN(C3c4ccccc4-c4ccccc43)CC2)ccc1O	?	0	26µM*	23µM*	?	?
COc1ccc(C(C)(NC(C)=O)c2nc(-c3ccc(F)c(Cl)c3)cs2)cc1 (stereo not given)	.	-27	18µM*	23µM*	?	?
N#CC(C#N)=NNc1ccc2cn[nH]c2c1	.	-86*	4.1µM*	4.6µM*	21µM*	21µM*
COCCNC(=O)c1cc2c(c(-c3cccc(C#CC(C)(C)O)c3)n1)[C@@H](CCO)N(S(=O)C(C)(C)C)C2 (stereo not given in full)	.	28	-24%	-5%	2%	-1%
CC(Sc1nnc(Cc2ccccc2)o1)C(=O)Nc1ccccc1[N+](=O)[O-] (stereo not given)	?	-5	-8%	-27%	0%	0%
c1ccc(CNc2nc3c(-c4ccccc4)nnn3c3ccccc23)cc1	.	.	-6%	?	.	.
CC(C)Oc1ccc(CN2CCC2(C)C(=O)Nc2ccc3c(c2)OCO3)cc1 (stereo not given)	.	-13	16µM*	?	-19%	-20%
Cc1nnc(N2CCCC(C(=O)NCc3ccccc3F)C2)c2nn(-c3ccccc3)c(C)c12 (stereo not given)	-1%	5	?	1%	13%	12%
COc1cccc(-n2cc(C(=O)NCCc3cccc(C)c3)c3ccccc3c2=O)c1	.	.	?	18µM*	.	.
Cc1cc(N2CCCC2)ccc1NC(=O)COc1cccc(C(F)(F)F)c1	?	-16	8.2µM*	4.6µM*	?	?
CCCc1nc2ccccc2n1C(C(=O)NC(C)(C)C)C1CC1 (stereo not given)	.	34	-9%	?	14%	19%

Assay outcomes from PubChem.
